Screens deposited in PubChem BioAssay by National Center for Advancing Translational Sciences (NCATS).
A selection: hits, their analogues and other compounds. The true share with any hit is near 9.8%.
HTT aggregate – reduces HttQ103-GFP aggregates in PC12 cells | PC12 HttQ103-GFP aggregates, Acumen cytometry, 40 h | hit rate 1.1% among 220,000 | Potency, µM (highest dose often 46.1 µM), for inactives: at the top dose activity change, negative = inhibition, actives largely listed as inhibitors; active = well fitted curve in the direction sought with a large enough effect; inconclusive = small, poorly fitted or top-dose-only effect, or another doubt; inactive = no such curve, though single readings can be large; an effect the other way counts as inactive or inconclusive; note: potency is the fitted concentration of half-maximal effect; % is set by controls: 0 for no effect and ±100 for the full control effect; nearly all actives have a fitted effect of over 60% in size
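Using laser scanning cytometry, GFP-positive aggregates were counted after lysis of PC12 cells induced with 100 nM tebufenozide to express HTT exon 1 Q103–GFP. Compounds were tested in titration.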
HPGD block – inhibitors of human 15-hydroxyprostaglandin dehydrogenase (HPGD) | P15428 | purified HPGD, NADH fluorescence kinetic, PGE2 substrate | Potency, µM, for the others: at the top dose activity change, negative = inhibition, hits mostly inhibitors | hit rate 4.3% among 150,000; note: potency is the fitted concentration of half-maximal effect; % is set by controls: 0 for no effect and ±100 for the full control effect
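NADH formation kinetics: reaction with 30 uM PGE2 and 1 mM NAD+ (final), 20 nM enzyme, Tris-HCl pH 8 with Tween 20, after 15 min compound preincubation at room temperature. Fluorescence change, last versus first of five reads.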
KDM4E inh – blocks human JMJD2E demethylase activity; B2RXH2; JMJD2E catalytic domain, FDH-coupled NADH fluorescence (FDH is formaldehyde dehydrogenase); Potency, µM (doses to about 57.1 µM), for the others: top-dose activity change, negative = inhibition, usual class: inhibitors; hit rate 1.6% among 230,000;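 note: potency is the fitted concentration of half-maximal effect; 0% = wells with enzyme and -100% = buffer wells without enzyme; nearly all actives have a fitted effect of over 50% in size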
HTT cytoprotect – protects HTT-Q103 PC12 cells, measured by ATP. Potency, µM (highest dose often 56.4 µM), without a hit: cytoprotection (ATP increase), usual class: activators. hit rate 0.14% among 230,000. PC12 HTT-Q103 induced, cytoprotection, ATP luminescence, 40 h. AID 1471; active = well fitted curve in the direction sought with a large enough effect; inconclusive = small, poorly fitted or top-dose-only effect, or another doubt; inactive = no such curve, though single readings can be large; an effect the other way counts as inactive or inconclusive; note: potency is the fitted concentration of half-maximal effect; % of control where 0% means no effect; nearly all actives have a fitted effect of over 45% in size
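Readout: ATPlite luminescence (ATP level). Model: stable PC12, inducible Htt exon1 Q103-GFP. Inducer: tebufenozide, 100 nM final. Compounds: dose series. No G418 in medium.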
CBFb RUNX1 block – CBF-beta/RUNX1 interaction disruption; Potency, µM (doses to about 59.8 µM), inactives show top-dose activity, negative = inhibition, actives largely listed as inhibitors; AlphaScreen CBFb-His/RUNX1-biotin binding, biochemical; AID 1477; 230,000 tested, under 10 active; active = well fitted curve in the direction sought with a large enough effect; inconclusive = small, poorly fitted or top-dose-only effect, or another doubt; inactive = no such curve, though single readings can be large; an effect the other way counts as inactive or inconclusive; note: % of control where 0% means no effect
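Read-out: AlphaScreen. Format: His-CBF-beta with biotinylated RUNX1 (30 nM each) preincubated 20 min, compound 15 min, Ni-chelate plus streptavidin beads 90 min; room temperature throughout.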
ALDH1A1 block – blocks purified human ALDH1A1 activity; P00352; Purified ALDH1A1, NADH fluorescence, propionaldehyde substrate; Potency, µM (doses to about 75.3 µM), inactives show at the highest dose activity, negative = inhibition, actives largely listed as inhibitors; hit rate 7.3% among 220,000; AID 1030;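 note: potency is the fitted concentration of half-maximal effect; plate controls were no enzyme wells and a reference inhibitor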
Target sequence (P00352 whole entry, looked up): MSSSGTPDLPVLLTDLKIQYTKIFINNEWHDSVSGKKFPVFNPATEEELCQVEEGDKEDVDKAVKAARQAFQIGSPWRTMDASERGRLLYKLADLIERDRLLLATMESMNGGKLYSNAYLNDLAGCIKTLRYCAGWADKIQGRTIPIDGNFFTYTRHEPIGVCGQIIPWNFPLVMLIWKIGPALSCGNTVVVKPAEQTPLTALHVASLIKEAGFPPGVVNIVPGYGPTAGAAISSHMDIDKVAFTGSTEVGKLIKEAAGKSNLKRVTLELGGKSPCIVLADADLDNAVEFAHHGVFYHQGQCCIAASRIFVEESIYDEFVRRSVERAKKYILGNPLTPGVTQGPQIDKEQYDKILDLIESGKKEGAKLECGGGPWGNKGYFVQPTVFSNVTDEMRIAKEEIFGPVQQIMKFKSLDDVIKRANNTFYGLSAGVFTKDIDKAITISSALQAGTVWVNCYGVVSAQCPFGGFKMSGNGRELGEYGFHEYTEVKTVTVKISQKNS
Starred values were filed as active, the others as inactive; u = inconclusive; x = no result shown; ! = not active in a repeat; [ ] = another dose, or the depositor's remark. Unless noted, calls come from the whole dose curve; as a rule, active = well fitted inhibition curve with a large enough effect (not every such curve was filed as active); inconclusive = small, poorly fitted or top-dose-only effect, or another doubt; inactive = no such curve, though single readings can be large or run the other way.

SMILES	HTT aggregate	HPGD block	KDM4E inh	HTT cytoprotect	CBFb RUNX1 block	ALDH1A1 block
Nc1cc([N+](=O)[O-])ccc1N1C(=O)CCCC1=O	1%[9.22 µM]	x	-2%	5%[10 µM]	-23%	x
Cc1cnc(NC(=O)CCNC(=O)c2ccc([N+](=O)[O-])cc2)s1	13%	x	2%	8%	1%	6%
COc1ccc2cc1Oc1ccc(cc1)CC1c3c(cc(OC)c4c3Oc3cc5c(cc3O4)CCNC5C2)CCN1C (stereo unspecified)	4µM*	x	u	-96%[10 µM]	u	x
COCCNC(=O)c1cc(S(=O)(=O)N(C)c2ccccc2OC)ccc1C	25%[9.22 µM]	x	-6%	14%[10 µM]	-1%	x
O=Cc1ccc(Oc2cc(-c3ccccc3)nc(-c3ccccc3)n2)cc1	6%	-7%	-2%	16%[1.9 µM]	1%	22µM*
COc1ccc(CN2CCS(=O)(=O)CC2)cc1OC	-3%	x	10%	-29%	-2%	-14%
N#Cc1ccc(CN2CC[C@@]3(CCCN(C(=O)c4cccc(F)c4)C3)C2)cc1	x	28µM*	x	-9%	x	-9%
S=C(NCC(c1ccco1)N1CCCC1)Nc1ccccc1 (stereo unspecified)	1%	x	4%	-11%	-17%	-15%
CCn1c(=O)c([N+](=O)[O-])c(NCCCn2ccnc2)c2ccccc21	9%[9.22 µM]	x	4%	11%[10 µM]	3%	x
CC(=O)Nc1ccc(C(=O)Nc2nc(-c3cccnc3)cs2)cc1	13%	x	u	0%[10 µM]	u	10µM*
CCCC(=O)Nc1nnc(COC)s1	1%	-16%	2%	-18%	1%	1%
O=C(CCl)Nc1ccc(-c2ccccc2)cc1	18µM*	x	-5%	-7%	19%	0.25µM*
N[C@H](C(=O)O)c1cc(O)cc(O)c1	x	-19%	16µM*!	-54%	9%	-9%
COc1ccc2nccc(SCC(=O)O)c2c1	x	-12%	x	1%[10 µM]	x	5%[13.5 µM]
Cc1ccc(N=Cc2ccc(N(C)C)cc2)cc1	-4%	-15%	-6%	7%	1%	0.56µM*
CC(NC(=O)C12CC3(C)CC(C)(CC(C)(C3)C1)C2)C(=O)O (stereo unspecified)	25%	x	5%	-16%	5%	2%
Cc1ccccc1NC(=O)CCC(=O)N/N=C/c1cc([N+](=O)[O-])ccc1O	13µM*	-25%	5%	x	-4%	u
COc1cnc(-c2ccccn2)nc1Sc1ccc(F)cc1	u	x	4%	5%[10 µM]	u	7.9µM*
c1ccc(-c2nnc(CSc3nnc(-c4ccncc4)n3Cc3ccco3)o2)cc1	-27%	20µM*	3%	-4%	-1%	9%
CCN(Cc1ccccc1)S(=O)(=O)c1ccc(C(=O)Nc2nnc(C3CC3)o2)cc1	u	-24%	14µM*	-32%	u	u
CCOC(=O)c1[nH]c(COC(=O)CCCOc2ccccc2)c(C(=O)OCC)c1C	-3%	-24%	u	0%	-3%	-6%
O=C(COc1ccccc1)NNc1nc2ccccc2s1	2%[9.22 µM]	x	2%	6%[10 µM]	-6%	x
O=C(O)c1c[nH]c2ccc(F)cc2c1=O	14%	x	-1%	x	-1%	8%
CC1(C)CC(=O)C/C(=N\NC(=O)C2CC2c2ccccc2)C1 (stereo unspecified)	18%	x	-26%	11%	10%	32µM*
O=C(CCl)Nc1ccc(N=Nc2ccccc2)cc1	u	-23%	u	x	4%	0.4µM*
